“And” between values parts separate entries of the source, which are not always exact repeats. Equal values may be shown once.
System: Noggin (protein binding on small-molecule microarray)
Test: Noggin binders on small-molecule microarray, primary screen, biochemical, 635/667 nm fluorescence (AID 1095);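 further: score merges 667 nm feature fluorescence with signal to noise over triplicate slides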
Details: 635 nm fluorescence, higher = more signal

Row | SMILES | composite z-score
1 | C=CCN(CCCC)C(=O)C1N(c2ccc(CCO)cc2)C(=O)C2C(C(=O)O)C3C=CC21O3 (stereo not given) | -2.44 and -3.58
2 | COC(=O)C1=C(C)N(Cc2ccccc2)C2=C3C(=O)N(c4ccccc4)C(=O)[C@@H]3[C@@](O)(C(=O)OC)C(=O)N2[C@@H]1c1ccccc1 | 0.608 and 0.455
3 | CCC[C@@H]1C[C@@]1(CCC)[C@@H](NC(=O)c1ccc(-c2ccccc2)cc1)c1cccc(Cl)c1 | 0.191 and -0.508
4 | C=CCN(C(=O)C(c1cccs1)N(C(=O)/C=C\C(=O)O)c1ccc(CCO)cc1)C(C)(C)C (stereo not given) | -2.17 and -1.9
5 | C=CCN(Cc1ccccc1)C(=O)C1N(CCCCCCO)C(=O)C2C(C(=O)O)C3C=CC21O3 (stereo not given) | -1.9 and -1.38
6 | COc1ccc(COC(=O)NN=C2C[C@@H](O)[C@@H](O)[C@@H]3[C@@H]4C(=O)N(C(C)(C)C)C(=O)[C@@H]4CC[C@H]23)cc1 | 0.468
7 | O=C1NC(=O)C2C1C=CC(C(O)c1ccc([N+](=O)[O-])cc1)N2Nc1ccc(Cl)cc1Cl (stereo not given) | -0.142 and -0.311
8 | COC(=O)C1=C(C)N(Cc2ccccc2)C2=C3C(=O)CCC[C@@H]3[C@@](O)(C(=O)OC)C(=O)N2[C@@H]1c1ccccc1 | 0.637 and 0.433
9 | C[N+](C)(C)CCCCNC(=O)[C@H]1C[C@H]2C(=O)N[C@@H](CCCC[N+](C)(C)C)C(=O)N2[C@H]1c1cccc(OCCO)c1 | 1.89 and 1.75
10 | C=CCN(CCCCC)C(=O)C1N(c2ccc(CCO)cc2)C(=O)C2C(C(=O)O)C3C=CC21O3 (stereo not given) | -1.73 and -1.08
11 | CC(C)C(=O)N[C@@H]1CCCN1C(=O)C=Cc1ccccc1 | 0.783
12 | C[C@@H](ON=C1[C@H]2CCn3c(=O)n(-c4ccccc4)c(=O)n3[C@H]2[C@H](O)[C@@H]2O[C@H]12)c1cn([C@H](CO)Cc2ccccc2)nn1 | 0.557
13 | C=CCN1C(=O)[C@]2(O[C@H](CCn3cc(CCO)nn3)[C@@H]([Si](C)(C)c3ccc(OC)cc3)[C@@H]2C)c2cc(N3C(=O)c4cccc5cccc3c45)ccc21 | 0.708 and 0.778
14 | COC(=O)[C@@]1(Cc2ccc(F)cc2)[C@H]2c3cc(C(=O)N4CCCC4)n(Cc4c(CO)[nH]cc(C)c4=O)c3C[C@H]2CN1C(=O)c1ccccc1 | 0.0162 and -0.629
15 | C=CCN(CCCCC)C(=O)C1N(c2c(Cl)cccc2CO)C(=O)C2C(C(=O)O)C3C=CC21O3 (stereo not given) | -2.4 and -2.23
16 | C=CCN(C(=O)C1N(c2c(Cl)cccc2CO)C(=O)C2C(C(=O)O)C3C=CC21O3)C(C)(C)C (stereo not given) | -1.7 and -1.45
17 | COC(=O)[C@@]1(Cc2ccc(OC)cc2)[C@H]2c3cc(C(=O)N(C)C)n(Cc4ccc(O)c(OC)c4)c3C[C@H]2CN1C(=O)c1ccccc1 | 0.219 and 0.19
18 | C=CCN(C(=O)C1N(C(C)(C)CO)C(=O)C2C(C(=O)O)C3C=CC21O3)c1ccc(OC)cc1 (stereo not given) | -2.91 and -3.66
19 | C[N+](C)(C)CCCCNC(=O)[C@@H]1C[C@@H]2C(=O)N[C@@H](CCCC[N+](C)(C)C)C(=O)N2[C@@H]1c1cccc(OCCO)c1 | 2.03 and 1.71
20 | CCCC[C@@H]1CN2[C@@H](CC[C@@H](C)[C@@H]2c2ccc(Br)cc2)C(=O)O1 | 0.0666 and -0.156

Row | SMILES | composite z-score
21 | CCN1C(=O)[C@H]2[C@H]3[C@H](O)[C@H](O)CC(=NOC)[C@@H]3CC[C@H]2C1=O | 0.178
22 | C=C[C@H](OC)[C@@H](O)c1ccc(OCCO)cc1 | -2.2 and -1.82
23 | COC(=O)C1=C(C)N(Cc2ccccc2)[C@]23O[C@](C(=O)OC)(C(=O)N2[C@@H]1c1ccccc1)[C@@H](c1ccccc1)[C@@H]3C(=O)c1ccccc1 | 0.115 and 0.974
24 | CCOC(=O)[C@@H]1CC=C2CC1C(=O)N1CCC[C@@H]1[C@H]2O[Si](C)(C)C(C)(C)C (stereo not given in full) | -0.462 and -0.414
25 | CCOC(=O)[C@@H]1CC2O[C@]23C[C@@H]1C(=O)N1CCC[C@@H]1[C@H]3O[Si](C)(C)C(C)(C)C (stereo not given in full) | -0.355 and 0.12
26 | Cc1ccc(S(=O)(=O)OC[C@@H]2CN3[C@@H](CC[C@@H](C)[C@@H]3c3ccc(Br)cc3)C(=O)O2)cc1 | 0.0884 and 0.47
27 | COC(=O)C1=C(C)N(Cc2ccccc2)[C@]23O[C@](C(=O)OC)(C(=O)N2[C@@H]1c1ccccc1)[C@H]1C(=O)N(c2ccccc2)C(=O)[C@H]13 | 0.468 and 0.611
28 | CCOC(=O)c1ccc(NC(=O)O[C@H]2[C@H](OC(=O)Nc3ccccc3)[C@H](OC(=O)Nc3ccccc3)[C@@H](OC)O[C@@H]2CO)cc1 | 0.536 and 1.04
29 | C[N+](C)(C)CCCCCCNC(=O)[C@H]1C[C@H]2C(=O)N[C@@H](CCCC[N+](C)(C)C)C(=O)N2[C@H]1c1ccc(O)cc1 | 0.938 and 0.161
30 | Cc1ccc(S(=O)(=O)N[C@@H]2COC(=O)CC=C[C@@H](C)[C@@H]3C=C[C@H](O)[C@@H](COC(=O)CC=C[C@H]2C)O3)cc1 | 0.902 and 0.305
31 | CCCNC(=O)OC[C@H]1O[C@H](CCON=C(C)CCC(=O)OC[C@H]2O[C@H](C#Cc3ccccc3)C=C[C@@H]2Oc2ccc(C)cc2)C=C[C@@H]1Oc1ccc(OC)cc1 | -0.346
32 | C=CCN(CCCC)C(=O)C1N(C(C)(C)CO)C(=O)C2C(C(=O)O)C3C=CC21O3 (stereo not given) | -2.07 and -1.17
33 | C=C[C@@H](C)[C@H](O)c1ccc(O)c2ccccc12 | 0.753 and -0.896
34 | C=CCN(Cc1ccccc1)C(=O)C1N(C(C)(C)CO)C(=O)C2C(C(=O)O)C3C=CC21O3 (stereo not given) | -2.68 and -1.76
35 | C=CC[C@H](O)c1ccc(OCCO)cc1 | -0.292 and 0.249
36 | C=CCN(C(=O)C(c1cccs1)N(C(=O)/C=C\C(=O)O)c1ccc(CCO)cc1)c1ccc(OC)cc1 (stereo not given) | -1.86 and -2.24
37 | C=CC[C@@H](O)c1ccc(OCCO)cc1 | 0.29 and -0.934
38 | C=CCN(C(=O)C1N(CCCCCCO)C(=O)C2C(C(=O)O)C3C=CC21O3)c1ccc(OC)cc1 (stereo not given) | -2.89 and -3.12
39 | COC(=O)C1=C(C)N(Cc2ccccc2)C2=C(C(=O)c3ccccc3)[C@H](c3ccccc3)[C@@](O)(C(=O)OC)C(=O)N2[C@@H]1c1ccccc1 | 0.495 and 0.653
40 | Cc1ccc(S(=O)(=O)N[C@H]2COC(=O)[C@@H](C)COC(=O)[C@H](C)NC(=O)CC=C[C@H]2C)cc1 | 1.17
